Consider 36 compounds from PubChem BioAssay AID493244 (The Scripps Research Institute Molecular Screening Center, 2011).

Each structure is given as a SMILES string. Several values for one entry are separate records, joined by “and”; a condition that tells them apart may be missing. Equal entries are not always repeated. Screen size: about 340,000 compounds; about 390 (0.11%) were called active. What follows is part of a selection rich in actives, with near analogues and random picks from the rest. Values without a mark were called inactive.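 Rule for the calls: active = inhibition above the mean inhibition of all tested compounds plus 3 SD (cut at about 17% in these data); inactive = the rest.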

The experiment addresses Troponin I, cardiac muscle (Homo sapiens) + Troponin T, cardiac muscle (Homo sapiens) + Troponin C, slow skeletal and cardiac muscles (Homo sapiens) (UniProt P19429+P45379+P63316). As to the kind of experiment: calcium desensitizers of cardiac thin filaments – biochemical, IANBD-TnC fluorescence, EC70 calcium, primary screen (AID 493244).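 Note: assay run at fixed EC70 calcium of 1.6 mM.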 The note with it: IANBD-labeled cardiac RTF, Ca2+ fluorescence; at 7.15 µM; stronger effect = higher value.
For the compound `CCN(CC)C(=O)[C@H]1CC(CC(=O)NCc2ccco2)C(=O)N2CCc3c([nH]c4ccccc34)[C@]12C` (stereo partly specified), the inhibition was -0.12%.

Take `Cc1ccc2nc(Nc3ncc4c(n3)CC(C)(C)CC4=O)nc(C)c2c1`: the inhibition was -5.46%.

With `Cc1nc(-c2ccccc2)sc1-c1nnc(C2CC2)o1`, the inhibition is -8.96%.

As to `COc1ccc(CCNC(=O)COC(=O)c2ncc(Cl)c(Cl)c2Cl)cc1OC`, the inhibition was 4.89%.

As for `Cc1ccc(OC(=O)CCC(=O)Nc2ccc(Br)cc2)cc1`, the inhibition was -3.9%.

For `CC1(c2ccc3ccccc3c2)NC(=O)NC1=O` (stereo unspecified), the inhibition was -8.57%.

With `Cc1cc(C)cc(OCC(=O)NNC(=O)CCN2C(=O)c3ccccc3C2=O)c1`, the inhibition was -1.71%.

For the compound `O=C1C=C(c2ccc(Cl)cc2)C(=O)N1Nc1ccccc1`, the inhibition is -3.83%.

With `Cc1ccc2c(c1)N(CC(=O)N1CCCC(C)C1)C(=O)CO2` (stereo unspecified), the inhibition was -10.6%.

As for `Cn1cnc([N+](=O)[O-])c1Sc1ccccc1`, the inhibition was 7.04%.

As to `Cc1ccc(C(=O)C[n+]2cc(-c3ccccc3)n3c2CCCCC3)cc1`, the inhibition is -12.2% and -7.58%.

As to `CC(=O)C1C(c2ccc(Cl)cc2)c2c(n[nH]c2C)CC1(C)O` (stereo unspecified), the inhibition was -5.53%.

For the compound `COc1ccc(NS(=O)(=O)c2cc(NC(=O)COc3ccccc3F)ccc2OC)cc1`, the inhibition was -0.92%.

For `Cc1ccc2c(c1)N(CC(=O)N1CCC(O)CC1)C(=O)CO2`, the inhibition was 6.2%.

For the compound `NC1=NC(c2ccc([N+](=O)[O-])cc2)N(c2ccc(F)cc2)C(N)=N1` (stereo unspecified), the inhibition is 4.59%.

Take `COc1cccc(NC(=S)C(C#N)=C2N(C)c3ccccc3N2C)c1`: the inhibition is -5.1%.

For `CN(CC1CCCO1)S(=O)(=O)c1ccc(C(=O)Nc2ccc(F)cc2)cc1` (stereo unspecified), the inhibition was 1.44%.

For `Cc1cc(NC(=O)CCC(=O)N(CC(=O)NC2CCCC2)c2ccc(F)cc2)no1`, the inhibition is -0.21%.

As for `C=CCC1(C(=O)N(C)Cc2ccccc2)CCN(C(=O)OC(C)(C)C)CC1`, the inhibition was -8.43%.

Consider `CCc1[nH]nc(C(=O)N2CCCC(CO)(Cc3ccc(F)cc3F)C2)c1C` (stereo unspecified), for which the inhibition is -5.33%.

Take `CCCCn1c(N)c(N(CC(C)C)C(=O)CSc2ccc([N+](=O)[O-])cc2)c(=O)[nH]c1=O`: the inhibition is -11.5%.

Consider `CC1(C)C/C(=N/Nc2ccc([N+](=O)[O-])cc2[N+](=O)[O-])C(C)(C)O1`, for which the inhibition is -8.69%.

Take `CCCCn1c(N)c(N(CC(C)C)C(=O)c2cccc(S(=O)(=O)N3CC(C)OC(C)C3)c2)c(=O)[nH]c1=O` (stereo unspecified): the inhibition was -3.78%.

Consider `O=C(COC(=O)c1ccc(NS(=O)(=O)c2cccs2)cc1O)Nc1ccc(F)cc1`, for which the inhibition is -3.11%.

Regarding `CC1(C)CC(=O)C=C(NCc2ccncc2)C1`, the inhibition was -4.04%.

Consider `COC(=O)Cc1c(O)ccn(Cc2cccc(C(F)(F)F)c2)c1=O`, for which the inhibition is 1.28%.

As for `C[C@]12CCC(=O)C=C1C=CC1C2CC[C@@]2(C)C1CC[C@@]21CCC(=O)O1` (stereo partly specified), the inhibition was 2.44%.

As to `CC1CCCC(NC(=O)COC(=O)[C@@H]2CC(O)CN2S(=O)(=O)c2ccc3c(c2)OCCO3)C1C` (stereo partly specified), the inhibition was 20.7% (active).

Consider `C[N+](C)(C)CCNC(=O)c1cc[n+](Cc2ccccc2)c(/C=N/O)c1`, for which the inhibition was 0.25%.

Regarding `Cc1cc(C(=O)Nc2ccc(C)c(S(=O)(=O)N3CCOCC3)c2)c2ccccc2n1`, the inhibition was 5.27%.

On to `Cc1ccc(NC(=O)C(C)OC(=O)C2CC3CCCC(C2)C3=O)cc1S(=O)(=O)N1CCOCC1` (stereo unspecified), for which the inhibition was -1.77%.

In the case of `CCOC(=O)c1nnn2c1nc(N1CCN(c3ccccc3)CC1)c1ccccc12`, the inhibition was -5.69%.

On to `O=c1ccc2c(-c3ccccc3S(=O)(=O)O)c3ccc(O)c(O)c3oc-2c1O`, for which the inhibition was 141% (active).

As for `COc1ccc(S(=O)(=O)NC(C)c2ccccc2)cc1C(=O)N1CCCCC1` (stereo unspecified), the inhibition was -3.2%.

`COc1ccc(/C=C(/NC(=O)c2ccccc2)C(=O)Nc2cccc(C(=O)O)c2)cc1`: the inhibition is -3.42%.

As to `CC(=O)Nc1nc(N(C)C)nc(N(C)C)n1`, the inhibition was 2.09%.
